# According to PubChem BioAssay:
# “And” between values parts separate entries of the source, which are not always exact repeats. Equal entries are not always repeated. The source made the active and inactive calls.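 How the source made its calls, unless noted: active means compounds whose cell count with miR-34 switched on is under 0.7 times the count with it off; inactive means the rest.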
# Assays:
# [1] = P. berghei load reduction in hepatocytes – cell-based, HepG2, luciferase luminescence, HepG2 viability, primary screen (AID 624349; in the data active means parasite load remaining mostly below about 12%, no sharp cut-off; inactive means mostly above about 10%;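 further: 100% = mean of DMSO negative control wells on the same plate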); details: P. berghei liver stage in HepG2, luciferase luminescence, concentration not given here; parasite load remaining: stronger effect = lower value; viability: measured here: HepG2 viability without parasites
# [2] = Wnt pathway potentiators raising nuclear beta-catenin – imaging, WNT3A-conditioned medium, mouse C2C12, NPC library, primary screen (AID 1117326; in the data active means nuclear beta-catenin stimulation mostly above about 4.2%, no sharp cut-off; inactive means mostly below about 10%); details: stronger effect = higher value
# [3] = stimulators of insulin release from INS-1E, primary screen, cell-based, 5 mM glucose, NPC library (AID 1117329;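 active means compound raises insulin release from rat beta cells at 5 mM glucose, no numeric limit stated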); details: rat INS-1E insulin secretion, at 10 µM, stronger effect = higher value
# [4] = growth inhibition of GSK3B-pretreated HCT116 cells – cell-based, CellTiter-Glo, 0.2 to 20 µM (AID 1117336;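 active means compounds lowering colon cancer cell viability after pretreatment blocking the GSK3B kinase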); details: HCT116 viability after GSK3B inhibitor, at 20 µM, stronger effect = higher value
# [5] = inhibition of endothelial tube formation, primary screen, imaging, VEGF stimulated, CD31 staining, tube area, NPC library (AID 1117340;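 active means compound that reduces growth-factor-driven endothelial tube area in a mixed cell culture, no cutoff stated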); details: VEGF-stimulated ADSC/ECFC co-culture, at 10 µM, stronger effect = higher value
# [6] = GLP1 release stimulators, primary, NCI-H716, NPC library (AID 1117341;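 active means compound raises GLP1 secretion from the human gut endocrine cells, with no numeric limit stated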); details: NCI-H716 cells, at 10 µM, stronger effect = higher value
# [7] = HCT116 colon cancer cell growth inhibition, primary screen, CellTiter-Glo luminescence, NPC library (AID 1117342;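 active means compounds that lower survival of HCT116 colon cancer cells in the luminescence readout, no numeric limit stated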); details: at 20 µM (top of the series)
# [8] = reduced SW480 viability measured with CellTiter-Glo, NPC library, primary (AID 1117343;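 active means compounds that lower viability of the colon cancer cells in the luminescence readout, with no numeric limit stated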); details: CellTiter-Glo luminescence; at 20 µM (top of the series) unless noted
# [9] = NPC library primary testing for decreased DLD-1 cell viability via CellTiter-Glo (AID 1117346;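 active means compounds that lower survival of DLD-1 colon cancer cells in the luminescence readout, no cutoff given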); details: DLD-1 viability, CellTiter-Glo luminescence; at 20 µM (top of the series)
# [10] = EMT-state selective cytotoxicity in co-culture – imaging, PC-3E GFP, TEM4-18 mCherry, primary screen (AID 1345086;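 active means compounds killing one labelled cell type while sparing the other, by normalised counts and ratio limits, not self-fluorescent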;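 on all read-outs here: cells exposed to compound for 72 h before imaging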;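 on red/green cell ratio (normalised): normalised mesenchymal count divided by normalised epithelial count so high means epithelial killing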); details: PC-3E GFP / TEM4-18 mCherry co-culture, imaging cell counts, at 1 µM; for red/green cell ratio (normalised): actives lie on both sides, counts scaled to control wells, 1 = unselective
# [11] = viability loss with induced miR-34 in A549 – imaging, A549 dox-inducible miR-34, nuclei and caspase counts, primary screen (AID 1347080); details: A549 miR-34 inducible, Hoechst nuclei count, 48 h
# [12] = MELAS cybrid and Rieske KO viability enhancers – cell-based, MELAS cybrids, Rieske KO mouse fibroblasts, CellTiter-Glo, primary screen (AID 1508586;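 active means mean z-score across replicates of 1.96 or higher in either the MELAS or the Rieske mutant cell line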;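 further: z relative to plate mean and SD of compound and empty wells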); details: low glucose
# [13] = target: NAD(+) hydrolase SARM1 (Homo sapiens) (UniProt Q6SZW1); assay: blocking NAD cleavage by SARM1 SAM-TIR – cell lysate, NAD-Glo luminescence (AID 1508614;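 active means compound whose remaining NAD level is above about 45 nM, limit read from the data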); details: SAM-TIR HEK293T lysate NADase, at 1 µM, stronger effect = higher value
# Sequence of NAD(+) hydrolase SARM1 (Homo sapiens) (Q6SZW1 whole entry, looked up): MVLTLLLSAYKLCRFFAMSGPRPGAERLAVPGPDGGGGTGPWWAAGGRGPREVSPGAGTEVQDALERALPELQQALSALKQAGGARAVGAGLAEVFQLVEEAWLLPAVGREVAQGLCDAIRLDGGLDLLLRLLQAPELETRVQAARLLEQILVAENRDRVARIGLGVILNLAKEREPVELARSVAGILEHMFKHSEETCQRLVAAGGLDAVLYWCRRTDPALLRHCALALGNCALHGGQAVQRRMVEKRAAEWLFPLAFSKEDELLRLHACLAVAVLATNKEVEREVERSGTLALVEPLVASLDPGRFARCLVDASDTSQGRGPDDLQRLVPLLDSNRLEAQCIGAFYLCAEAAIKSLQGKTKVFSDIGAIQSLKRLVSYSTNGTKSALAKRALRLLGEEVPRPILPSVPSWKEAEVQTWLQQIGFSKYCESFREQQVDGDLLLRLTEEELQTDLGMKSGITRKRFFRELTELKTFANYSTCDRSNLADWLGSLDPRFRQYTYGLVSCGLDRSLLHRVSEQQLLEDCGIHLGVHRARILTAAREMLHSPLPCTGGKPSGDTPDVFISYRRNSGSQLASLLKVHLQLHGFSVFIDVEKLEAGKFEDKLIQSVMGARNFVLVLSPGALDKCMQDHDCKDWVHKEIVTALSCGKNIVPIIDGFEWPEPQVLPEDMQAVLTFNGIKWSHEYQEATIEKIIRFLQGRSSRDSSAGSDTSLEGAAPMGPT
# [14] = compounds altering viability of human ES cells (AID 493140; call rule not given here;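 further: cells exposed to compounds for four days before counting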); details: human embryonic stem cell survival screen; stronger effect = higher value
# [15] = measured here: epithelial PC-3E GFP cell survival
# [16] = measured here: mesenchymal TEM4-18 mCherry cell survival
# [17] = stronger effect = lower value, cell number ratio, induced over uninduced
# [18] = measured here: relative caspase fold change +Dox/-Dox
# [19] = measured here: total cells with miR-34 induction, stronger effect = lower value
# [20] = measured here: total cells without miR-34 induction
# [21] = MELAS cybrid survival, CellTiter-Glo 48 h, stronger effect = higher value
# [22] = Rieske KO mouse fibroblast survival, CellTiter-Glo 72 h
structure (smiles),measurement,setting,value
O=C(Oc1cccc2cccnc12)c1ccccc1,parasite load remaining,[1],41.2% (inactive)
same,viability,[1],102%
same,nuclear beta-catenin stimulation,[2]; at 10 µM,19.8% (inactive)
same,nuclear beta-catenin stimulation,"[2]; stimulation, at 2 µM",0.5%
same,insulin secretion stimulation,[3],-2.2% (inactive)
same,viability decrease,[4],23.6% (inactive)
same,tube area decrease,[5],-21.4% (inactive)
same,GLP1 secretion stimulation,[6],0.9% (inactive)
same,inhibition of viability,[7],27.1% (inactive)
same,viability decrease (inhibition),[8],22.8% [at 2 µM] (inactive)
same,viability decrease (inhibition),[9],-5.55% (inactive)
same,red/green cell ratio (normalised),[10],1 (inactive)
same,normalised cell number,[10]; [15],1.14
same,normalised cell number,[10]; [16],1.13
same,fold change,[11]; [17],0.805 (inactive)
same,fold change,[11]; [18],5.26
same,cell count,[11]; [19],10400
same,cell count,[11]; [20],12900
same,z-score,[12]; [21],0.276 (inactive)
same,z-score,[12]; [22],0.498
same,remaining NAD,[13],10 nM (inactive)
CC(=O)Oc1cc(C(C)C)c(OCCN(C)C)cc1C,survival,[14],24.8 (inactive)
same,parasite load remaining,[1],26.2% (inactive) and 99.2% (inactive)
same,viability,[1],48.6% and 93%
same,nuclear beta-catenin stimulation,[2]; at 10 µM,-2.5% (inactive)
same,nuclear beta-catenin stimulation,"[2]; stimulation, at 2 µM",-1%
same,insulin secretion stimulation,[3],5.5% (inactive)
same,viability decrease,[4],19.7% (inactive)
same,tube area decrease,[5],-2.1% (inactive)
same,GLP1 secretion stimulation,[6],2.8% (inactive)
same,inhibition of viability,[7],2.17% (inactive)
same,viability decrease (inhibition),[8],20.7% (inactive)
same,viability decrease (inhibition),[9],-14.3% (inactive)
same,red/green cell ratio (normalised),[10],1.11 (inactive)
same,normalised cell number,[10]; [15],0.81
same,normalised cell number,[10]; [16],0.9
same,fold change,[11]; [17],1.09 (inactive) and 0.875 (inactive)
same,fold change,[11]; [18],0.909 and 1.24
same,cell count,[11]; [19],11300 and 8650
same,cell count,[11]; [20],10400 and 9890
same,z-score,[12]; [21],0.238 (inactive)
same,z-score,[12]; [22],-0.428
same,remaining NAD,[13],10 nM (inactive)
CN(C(=O)C(Cl)Cl)c1ccc(OC(=O)c2ccco2)cc1,survival,[14],6 (inactive)
same,parasite load remaining,[1],89.8% (inactive) and 59.5% (inactive)
same,viability,[1],98.9% and 106%
same,nuclear beta-catenin stimulation,[2]; at 10 µM,16.4% (inactive)
same,nuclear beta-catenin stimulation,"[2]; stimulation, at 2 µM",2.6%
same,insulin secretion stimulation,[3],0.3% (inactive)
same,viability decrease,[4],-11.8% (inactive)
same,tube area decrease,[5],13.6% (inactive)
same,GLP1 secretion stimulation,[6],0.9% (inactive)
same,inhibition of viability,[7],-9.5% (inactive)
same,viability decrease (inhibition),[8],4.3% (inactive)
same,viability decrease (inhibition),[9],-2.6% (inactive)
same,red/green cell ratio (normalised),[10],1.01 (inactive)
same,normalised cell number,[10]; [15],0.98
same,normalised cell number,[10]; [16],0.99
same,fold change,[11]; [17],0.855 (inactive) and 0.819 (inactive)
same,fold change,[11]; [18],1.35 and 4.27
same,cell count,[11]; [19],9270 and 10300
same,cell count,[11]; [20],10800 and 12500
same,z-score,[12]; [21],0.57 (inactive)
same,z-score,[12]; [22],-0.472
same,remaining NAD,[13],10 nM (inactive)
CC(=O)Nc1ncc([N+](=O)[O-])s1,nuclear beta-catenin stimulation,[2]; at 10 µM,-0.3% (inactive)
same,nuclear beta-catenin stimulation,"[2]; stimulation, at 2 µM",0.5%
same,insulin secretion stimulation,[3],-2.2% (inactive)
same,viability decrease,[4],4.2% (inactive)
same,tube area decrease,[5],5.9% (inactive)
same,GLP1 secretion stimulation,[6],-1.7% (inactive)
same,inhibition of viability,[7],12% (inactive)
same,viability decrease (inhibition),[8],9.6% (inactive)
same,viability decrease (inhibition),[9],13.5% (inactive)
same,red/green cell ratio (normalised),[10],1.12 (inactive)
same,normalised cell number,[10]; [15],0.93
same,normalised cell number,[10]; [16],1.04
same,fold change,[11]; [17],0.863 (inactive) and 0.891 (inactive)
same,fold change,[11]; [18],1.13 and 1.04
same,cell count,[11]; [19],8350 and 8950
same,cell count,[11]; [20],9670 and 10000
same,z-score,[12]; [21],-0.179 (inactive)
same,z-score,[12]; [22],-0.168
same,remaining NAD,[13],10 nM (inactive)
